Reference: the supplement of paper PMC10849652
The full data set covers some 7,900 targets. This sample favours those with a hit. About 0.6% of all pairs of compound and target were hits.

Tests used:
Assay in all cases: log2 fold change, soluble protein after heating vs DMSO (PISA); higher = thermal stabilisation; K562 cells, 10 uM, 30 min; active = over 0.2 and 3.5 SD of the protein, either way, in both replicates (recomputed)
[1] = compound: CC1=C(C=C(C=C1)NC(=O)C2=CC(=CC=C2)C(C)(C)C#N)NC3=CC4=C(C=C3)N=CN(C4=O)C
Summary of the method: (§1)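 K562 cells at 2×10^6 cells/mL were treated for 30 min with 10 μM compound, and aliquots were heated for 3 min over 48°C-58°C before pooling. Extraction used PBS with 0.5% NP-40 at 4°C, and soluble protein was the supernatant after 21,000xg for 90 min, measured by TMTpro 16plex LC-MS/MS with channel sums equalised. Thermal stability values, relative to control samples and from duplicates, are log2 fold changes.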

[2] = compound: CC1=C(C=C(C=C1)NC(=O)C2=CC(=CC=C2)N(C)C)NC(=O)C3=CC=C(C=C3)O
Summary of the method: as §1

[3] = compound: CC1=CC=C(C=C1)SC2=C3C=C(SC3=CN=C2)C(=O)N
Summary of the method: as §1

[4] = compound: CC1=NC(=CC=C1)C2=C(N=C(N2)C(C)(C)C)C3=CC4=NC=CN=C4C=C3
Summary of the method: as §1

vemurafenib = compound: CCCS(=O)(=O)Nc1ccc(F)c(C(=O)c2c[nH]c3ncc(-c4ccc(Cl)cc4)cc23)c1F [vemurafenib]
Summary of the method: as §1

[5] = compound: CCCS(=O)(=O)Nc1ccc(F)c(C(=O)c2c[nH]c3ncc(Cl)cc23)c1F
Summary of the method: as §1

[6] = compound: CCCc1cc(C)[nH]c(=O)c1CNC(=O)c1cc(-c2ccnc(N3CCN(C)CC3)c2)cc2c1cnn2C(C)C
Summary of the method: as §1

givinostat = compound: CCN(CC)Cc1ccc2cc(COC(=O)Nc3ccc(C(=O)NO)cc3)ccc2c1 [givinostat]
Summary of the method: as §1

barasertib = compound: CCN(CCCOc1ccc2c(Nc3cc(CC(=O)Nc4cccc(F)c4)[nH]n3)ncnc2c1)CCOP(=O)(O)O [barasertib]
Summary of the method: as §1

Nexturastat A = compound: CCCCN(Cc1ccc(C(=O)NO)cc1)C(=O)Nc1ccccc1 [Nexturastat A]
Summary of the method: as §1

Measured: log2 fold change

BDH2 (UniProt Q9BUT1)
inactive: [1] -0.051 | [2] -0.085 | [3] 0.086 | [4] 0.016 | [5] -0.077 | [6] -0.019 | givinostat -0.033 | barasertib -0.019
active: vemurafenib 0.447

ARPP19 (UniProt P56211)
UniProt P56211, sequence (P56211 whole entry, looked up): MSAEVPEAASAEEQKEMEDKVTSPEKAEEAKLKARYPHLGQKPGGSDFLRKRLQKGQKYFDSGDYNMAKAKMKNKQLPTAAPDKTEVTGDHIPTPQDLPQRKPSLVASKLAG
inactive: [1] -0.012 | [2] 0.199 | [3] 0.057 | [4] 0.125 | Nexturastat A -0.04 | vemurafenib 0.041 | [5] 0.043 | [6] -0.106 | givinostat -0.003 | barasertib -0.012

ALDH9A1 (UniProt P49189)
inactive: [1] 0.004 | [2] 0.004 | [3] -0.015 | Nexturastat A -0.125 | vemurafenib 0.026 | [5] 0.005 | [6] 0.18 | givinostat 0.058 | barasertib 0.05

ALDH6A1 (UniProt Q02252)
UniProt Q02252, sequence (Q02252 whole entry, looked up): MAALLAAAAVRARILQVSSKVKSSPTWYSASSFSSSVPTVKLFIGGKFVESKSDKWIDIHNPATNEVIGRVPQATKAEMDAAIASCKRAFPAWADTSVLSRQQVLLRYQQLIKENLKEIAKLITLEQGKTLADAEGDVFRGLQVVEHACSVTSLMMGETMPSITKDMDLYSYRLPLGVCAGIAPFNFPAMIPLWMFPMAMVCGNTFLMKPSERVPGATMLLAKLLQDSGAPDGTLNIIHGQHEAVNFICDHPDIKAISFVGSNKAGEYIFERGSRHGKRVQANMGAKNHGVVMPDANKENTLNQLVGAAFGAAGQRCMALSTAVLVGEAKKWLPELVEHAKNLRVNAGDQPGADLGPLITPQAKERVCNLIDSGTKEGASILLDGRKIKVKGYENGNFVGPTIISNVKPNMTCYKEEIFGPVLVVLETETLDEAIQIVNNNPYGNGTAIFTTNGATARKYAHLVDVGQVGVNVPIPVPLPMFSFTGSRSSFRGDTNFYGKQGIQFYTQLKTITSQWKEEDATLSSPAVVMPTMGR
inactive: [1] -0.02 | [2] 0.032 | [3] -0.039 | [4] 0.044 | Nexturastat A -0.014 | vemurafenib 0.025 | [5] 0.011 | [6] 0.029 | givinostat -0.017 | barasertib -0.038

ADPRHL2 (UniProt Q9NX46)
inactive: [1] 0.022 | [2] -0.06 | [3] 0.007 | [4] 0.111 | Nexturastat A -0.077 | vemurafenib 0.126 | [5] 0.076 | [6] -0.003 | givinostat 0.004 | barasertib 0.043

BRD8 (UniProt Q9H0E9)
inactive: [1] 0.002 | [2] 0.026 | [3] -0.01 | [4] 0.017 | Nexturastat A -0.098 | vemurafenib 0.027 | [5] 0.01 | [6] 0.002 | givinostat -0.153 | barasertib -0.026

ALDH2 isoform 2 (UniProt P05091)
UniProt P05091, sequence (P05091 whole entry, looked up): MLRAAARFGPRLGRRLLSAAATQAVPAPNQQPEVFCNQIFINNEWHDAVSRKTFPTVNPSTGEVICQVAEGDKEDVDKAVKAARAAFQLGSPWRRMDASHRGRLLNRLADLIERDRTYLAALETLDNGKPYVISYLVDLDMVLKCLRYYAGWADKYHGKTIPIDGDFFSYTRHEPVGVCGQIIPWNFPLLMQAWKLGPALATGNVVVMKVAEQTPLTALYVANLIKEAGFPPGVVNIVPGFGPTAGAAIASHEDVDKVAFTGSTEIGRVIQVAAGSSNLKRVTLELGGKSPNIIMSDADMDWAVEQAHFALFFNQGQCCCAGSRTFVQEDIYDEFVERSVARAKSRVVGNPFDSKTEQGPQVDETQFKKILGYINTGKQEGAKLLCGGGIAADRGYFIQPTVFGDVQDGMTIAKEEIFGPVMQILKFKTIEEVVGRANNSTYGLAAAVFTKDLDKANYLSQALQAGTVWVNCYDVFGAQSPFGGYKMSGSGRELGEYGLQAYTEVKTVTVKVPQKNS
inactive: [1] 0.075 | [2] -0.049 | [3] -0.106 | Nexturastat A -0.103 | vemurafenib -0.023 | [5] -0.141 | barasertib 0.099

BRD4 (UniProt O60885)
inactive: [1] 0.245 | [2] -0.272 | [3] 0.071 | vemurafenib 0.046 | [5] -0.003 | [6] 0.017 | givinostat -0.252 | barasertib 0.021
active: Nexturastat A -0.451

ACTBL2 (UniProt Q562R1)
inactive: [1] 0.238 | [2] 0.243 | [3] -0.385 | Nexturastat A -0.049 | vemurafenib 0.139 | [5] -0.41 | [6] 0.073 | givinostat -0.342 | barasertib 0.161

BRD8 isoform 2 (UniProt Q9H0E9)
inactive: [1] -0.013 | [2] -0.333 | [3] -0.044 | [4] -0.023 | Nexturastat A -0.023 | vemurafenib 0.183 | [5] 0.06 | givinostat -0.126 | barasertib -0.039

AGAP3 isoform 4 (UniProt Q96P47)
inactive: [1] 0.037 | [2] 0.071 | [3] -0.039 | [4] -0.081 | Nexturastat A 0.252 | [5] -0.022 | [6] 0.089 | givinostat 0.113 | barasertib 0.199

AP2S1 (UniProt P53680)
inactive: [1] 0.009 | [2] -0.028 | [3] -0.036 | [4] 0.037 | Nexturastat A -0.038 | vemurafenib 0.002 | [5] 0.03 | [6] 0.007 | givinostat -0.015 | barasertib -0.034

ATP5IF1 (UniProt Q9UII2)
inactive: [1] -0.035 | [2] 0.009 | [3] -0.005 | [4] 0.021 | Nexturastat A -0.041 | vemurafenib -0.078 | [5] -0.043 | [6] -0.022 | givinostat -0.005 | barasertib 0.026

ABCA3 (UniProt Q99758)
inactive: [1] -0.029 | [2] 0.011 | [3] -0.008 | [4] -0.035 | Nexturastat A -0.142 | vemurafenib -0.161 | [5] -0.112 | givinostat 0.059 | barasertib 0.196

BRD3 (UniProt Q15059)
inactive: [1] 0.261 | [2] 0.008 | [3] 0.035 | [4] -0.003 | vemurafenib 0.198 | [5] -0.048 | [6] -0.017 | barasertib -0.339
active: givinostat -0.842

ARHGAP4 isoform 2 (UniProt P98171)
UniProt P98171, sequence (P98171 whole entry, looked up): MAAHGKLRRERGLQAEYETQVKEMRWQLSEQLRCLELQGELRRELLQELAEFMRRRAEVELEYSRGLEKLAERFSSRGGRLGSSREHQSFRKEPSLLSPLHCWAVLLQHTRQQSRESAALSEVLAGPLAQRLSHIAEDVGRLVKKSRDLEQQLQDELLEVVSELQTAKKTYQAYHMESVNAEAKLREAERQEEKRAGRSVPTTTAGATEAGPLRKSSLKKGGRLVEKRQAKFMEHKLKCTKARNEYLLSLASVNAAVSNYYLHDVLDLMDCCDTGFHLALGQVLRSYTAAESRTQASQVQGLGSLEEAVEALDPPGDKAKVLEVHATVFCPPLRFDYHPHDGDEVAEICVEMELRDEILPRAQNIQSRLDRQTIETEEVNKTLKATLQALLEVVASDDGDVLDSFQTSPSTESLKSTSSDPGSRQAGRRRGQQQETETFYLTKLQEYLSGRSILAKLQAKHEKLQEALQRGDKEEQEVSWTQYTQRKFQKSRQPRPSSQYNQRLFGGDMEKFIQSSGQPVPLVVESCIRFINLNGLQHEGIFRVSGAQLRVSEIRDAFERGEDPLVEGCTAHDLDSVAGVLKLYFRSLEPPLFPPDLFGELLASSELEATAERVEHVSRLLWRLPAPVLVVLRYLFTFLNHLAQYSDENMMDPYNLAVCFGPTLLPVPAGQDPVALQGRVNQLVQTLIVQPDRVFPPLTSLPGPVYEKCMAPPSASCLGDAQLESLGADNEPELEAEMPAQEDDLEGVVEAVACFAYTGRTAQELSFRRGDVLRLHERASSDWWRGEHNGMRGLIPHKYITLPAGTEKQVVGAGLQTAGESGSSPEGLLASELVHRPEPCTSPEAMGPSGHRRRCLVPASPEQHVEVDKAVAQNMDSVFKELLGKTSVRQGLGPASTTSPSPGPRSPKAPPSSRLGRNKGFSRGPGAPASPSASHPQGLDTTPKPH
inactive: [1] -0.14 | [2] 0.039 | [3] -0.08 | vemurafenib 0.047 | [5] -0.049 | [6] -0.194 | givinostat 0.034 | barasertib -0.466

AGO1 (UniProt Q9UL18)
inactive: [1] -0.213 | [2] -0.021 | [3] -0.025 | [4] 0.193 | Nexturastat A 0.084 | vemurafenib -0.023 | [5] -0.006 | [6] -0.111 | givinostat 0.071 | barasertib -0.064

ADD3 (UniProt Q9UEY8)
UniProt Q9UEY8, sequence (Q9UEY8 whole entry, looked up): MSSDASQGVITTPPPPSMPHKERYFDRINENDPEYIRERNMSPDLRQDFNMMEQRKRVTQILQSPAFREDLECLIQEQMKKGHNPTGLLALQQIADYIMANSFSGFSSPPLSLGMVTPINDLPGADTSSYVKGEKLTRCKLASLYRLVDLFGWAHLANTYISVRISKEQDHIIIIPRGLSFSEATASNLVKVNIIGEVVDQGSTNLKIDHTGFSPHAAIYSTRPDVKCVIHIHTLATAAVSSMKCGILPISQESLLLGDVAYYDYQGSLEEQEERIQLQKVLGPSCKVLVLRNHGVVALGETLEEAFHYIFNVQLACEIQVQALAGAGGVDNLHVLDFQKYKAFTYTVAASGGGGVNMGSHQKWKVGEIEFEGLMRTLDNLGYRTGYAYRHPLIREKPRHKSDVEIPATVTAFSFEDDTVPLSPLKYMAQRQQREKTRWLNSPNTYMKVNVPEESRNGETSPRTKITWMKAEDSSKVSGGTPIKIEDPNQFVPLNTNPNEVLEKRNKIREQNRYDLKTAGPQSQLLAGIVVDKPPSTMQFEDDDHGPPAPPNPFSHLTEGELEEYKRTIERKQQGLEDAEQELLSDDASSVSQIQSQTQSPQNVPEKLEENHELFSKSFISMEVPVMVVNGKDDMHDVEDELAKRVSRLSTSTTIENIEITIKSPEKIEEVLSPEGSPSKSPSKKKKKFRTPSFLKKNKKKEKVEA
inactive: [1] 0.024 | [2] 0.016 | [3] -0.015 | [4] -0.003 | Nexturastat A 0.021 | vemurafenib -0.021 | [5] 0.006 | [6] -0.013 | givinostat -0.043 | barasertib -0.01

ARFGAP2 (UniProt Q8N6H7)
UniProt Q8N6H7, sequence (Q8N6H7 whole entry, looked up): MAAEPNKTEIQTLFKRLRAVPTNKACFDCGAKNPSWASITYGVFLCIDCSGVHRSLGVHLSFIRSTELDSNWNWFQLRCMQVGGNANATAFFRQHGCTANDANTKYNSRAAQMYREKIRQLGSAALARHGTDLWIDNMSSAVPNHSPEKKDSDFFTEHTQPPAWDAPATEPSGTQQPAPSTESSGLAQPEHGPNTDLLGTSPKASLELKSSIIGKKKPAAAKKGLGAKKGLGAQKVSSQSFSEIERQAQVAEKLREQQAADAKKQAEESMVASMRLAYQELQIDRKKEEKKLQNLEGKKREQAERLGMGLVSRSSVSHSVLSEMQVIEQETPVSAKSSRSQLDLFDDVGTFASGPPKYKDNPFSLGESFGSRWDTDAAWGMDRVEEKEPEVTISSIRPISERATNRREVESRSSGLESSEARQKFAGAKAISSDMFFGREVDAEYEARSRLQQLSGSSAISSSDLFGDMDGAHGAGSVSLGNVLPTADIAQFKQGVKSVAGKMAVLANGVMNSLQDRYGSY
inactive: [1] 0.03 | [2] -0.065 | [3] -0.027 | [4] -0.04 | Nexturastat A -0.033 | vemurafenib 0.02 | [5] 0.033 | [6] 0.021 | givinostat 0.06 | barasertib 0.066

BRIP1 (UniProt Q9BX63)
UniProt Q9BX63, sequence (Q9BX63 whole entry, looked up): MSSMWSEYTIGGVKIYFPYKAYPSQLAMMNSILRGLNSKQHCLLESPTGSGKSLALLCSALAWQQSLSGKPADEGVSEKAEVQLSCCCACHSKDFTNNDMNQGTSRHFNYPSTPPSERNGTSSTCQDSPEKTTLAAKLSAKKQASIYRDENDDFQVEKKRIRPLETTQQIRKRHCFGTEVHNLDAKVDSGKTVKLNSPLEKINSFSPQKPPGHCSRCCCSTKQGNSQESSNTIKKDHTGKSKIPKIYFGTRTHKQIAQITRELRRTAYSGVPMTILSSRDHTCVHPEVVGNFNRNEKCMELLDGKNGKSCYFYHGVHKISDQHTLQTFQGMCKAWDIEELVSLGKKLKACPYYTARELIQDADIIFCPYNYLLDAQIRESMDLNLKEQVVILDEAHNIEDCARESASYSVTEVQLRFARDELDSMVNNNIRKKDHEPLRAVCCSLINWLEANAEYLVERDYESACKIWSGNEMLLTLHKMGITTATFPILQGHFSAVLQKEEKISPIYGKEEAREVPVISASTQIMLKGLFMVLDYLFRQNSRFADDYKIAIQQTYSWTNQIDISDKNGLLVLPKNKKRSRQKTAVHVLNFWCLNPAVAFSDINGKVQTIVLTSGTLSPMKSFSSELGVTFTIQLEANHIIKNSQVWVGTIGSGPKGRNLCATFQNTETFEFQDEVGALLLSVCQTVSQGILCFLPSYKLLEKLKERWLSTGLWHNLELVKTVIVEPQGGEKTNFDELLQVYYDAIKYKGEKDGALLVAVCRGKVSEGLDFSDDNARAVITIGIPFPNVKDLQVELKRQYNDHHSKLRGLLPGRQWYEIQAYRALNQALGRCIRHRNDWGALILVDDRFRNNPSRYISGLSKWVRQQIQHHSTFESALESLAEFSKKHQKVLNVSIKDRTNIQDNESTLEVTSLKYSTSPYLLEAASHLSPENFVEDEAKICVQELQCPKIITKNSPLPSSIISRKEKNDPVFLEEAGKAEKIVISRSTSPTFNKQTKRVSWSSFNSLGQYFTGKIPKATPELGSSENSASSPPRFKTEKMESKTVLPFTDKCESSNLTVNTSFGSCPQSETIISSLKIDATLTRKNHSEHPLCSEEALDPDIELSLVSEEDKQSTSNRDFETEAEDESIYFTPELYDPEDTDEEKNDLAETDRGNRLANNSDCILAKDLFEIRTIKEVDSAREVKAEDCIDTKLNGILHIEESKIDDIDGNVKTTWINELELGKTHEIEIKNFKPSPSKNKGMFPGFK
inactive: [1] -0.049 | [2] -0.007 | [3] -0.009 | [4] -0.03 | Nexturastat A 0.23 | vemurafenib 0.184 | [5] 0.045 | givinostat 0.004 | barasertib -0.162

ABITRAM (UniProt Q9NX38)
inactive: [1] 0.011 | [2] -0.036 | [3] 0.062 | [4] 0.027 | Nexturastat A -0.114 | vemurafenib 0 | [5] 0.095 | [6] -0.252 | barasertib 0.03

ATP13A3 (UniProt Q9H7F0)
inactive: [1] 0.027 | [2] 0.031 | [3] -0.068 | [4] 0.012 | Nexturastat A -0.042 | vemurafenib -0.014 | [5] -0.02 | [6] -0.076 | givinostat 0.025 | barasertib -0.001

APOH (UniProt P02749)
UniProt P02749, sequence (P02749 whole entry, looked up): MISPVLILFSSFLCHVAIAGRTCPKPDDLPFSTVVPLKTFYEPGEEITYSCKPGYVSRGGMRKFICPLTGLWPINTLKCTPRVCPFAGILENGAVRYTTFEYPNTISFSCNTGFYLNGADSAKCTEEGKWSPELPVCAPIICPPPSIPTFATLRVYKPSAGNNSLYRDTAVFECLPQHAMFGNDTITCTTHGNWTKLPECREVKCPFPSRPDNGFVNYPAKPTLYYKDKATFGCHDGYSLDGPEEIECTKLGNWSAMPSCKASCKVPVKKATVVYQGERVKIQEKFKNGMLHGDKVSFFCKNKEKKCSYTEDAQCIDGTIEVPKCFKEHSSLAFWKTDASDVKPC
inactive: [1] -0.346 | [2] 0.265 | [3] 0.055 | [4] 0.192 | vemurafenib 0.225 | [5] -0.063 | [6] -0.611 | givinostat 0.046 | barasertib -0.203

ANKRD29 (UniProt Q8N6D5)
inactive: [1] 0.046 | [2] 0.022 | [3] 0.027 | [4] -0.035 | Nexturastat A 0.371 | vemurafenib -0.064 | [5] -0.031 | [6] -0.073 | givinostat 0.247 | barasertib -0.124

ADAM15 (UniProt Q13444)
inactive: [1] -0.045 | [2] 0.056 | [3] 0 | [4] -0.14 | Nexturastat A -0.016 | vemurafenib -0.022 | [5] 0.007 | givinostat 0.308 | barasertib -0.043

ALG3 (UniProt Q92685)
active: [4] 0.376
inactive: [1] 0.108 | [2] 0.002 | [3] 0.113 | Nexturastat A 0.008 | vemurafenib -0.076 | [5] 0.123 | [6] -0.079 | givinostat -0.09 | barasertib 0

ARRDC1 (UniProt Q8N5I2)
inactive: [1] -0.061 | [2] 0 | [3] 0.071 | Nexturastat A 0.021 | vemurafenib 0.048 | [5] 0.039 | [6] 0.023 | givinostat 0.136 | barasertib -0.179

ATIC (UniProt P31939)
inactive: [1] 0.083 | [2] -0.022 | [3] 0.059 | [4] 0.022 | Nexturastat A -0.076 | vemurafenib 0.025 | [5] 0.052 | [6] 0.019 | givinostat -0.036 | barasertib 0.013

BTBD6 (UniProt Q96KE9)
inactive: [1] -0.061 | [2] -0.108 | [3] 0.003 | Nexturastat A 0.531 | vemurafenib 0.002 | [5] 0.007 | [6] -0.017 | givinostat 0.358 | barasertib -0.017

AARSD1 (UniProt Q9BTE6)
inactive: [3] 0.044 | [4] 0.278 | [5] 0.206 | [6] 0.027 | givinostat -0.285 | barasertib 0.119

BAP18 isoform 3 (UniProt Q8IXM2)
inactive: [6] 0.005 | givinostat 0.025

ABHD11 (UniProt Q8NFV4)
inactive: [2] -0.065 | [3] -0.004 | [4] 0.003 | Nexturastat A -0.028 | vemurafenib 0.139 | [5] -0.011 | [6] 0.023 | givinostat 0.02 | barasertib 0.057

AP4S1 (UniProt Q9Y587)
inactive: [1] 0.033 | [3] -0.017 | [4] -0.007 | Nexturastat A -0.097 | vemurafenib 0.107 | [5] 0.02 | [6] 0.102 | givinostat 0 | barasertib -0.008
